Experimental data taken from PubChem BioAssay.

Key:
[1] = test system: Human papillomavirus type 1a protein E7 (residues 44-93); assay: HPV1a E7 fragment binders on microarrays, primary screen, biochemical, small-molecule microarray, residues 44-93, 635 nm fluorescence (AID 1108); conditions: small-molecule microarray binding, fluorescence 635 nm; higher = more signal;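 further: E7 fragment applied at 1 µg/mL in TBST for 1 h at 4 C; score combines spot fluorescence with its signal to noise ratio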
[2] = modulators of HCV replicon luciferase signal, primary screen, HCV replication inhibitor project, Huh7 cells, luciferase reporter (AID 1109); conditions: 48 h, higher = more signal;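 further: huh7 hepatoma cells harbouring a luciferase neomycin HCV replicon reporter; luciferase luminescence as measure of HCV replicon replication; test concentration not given here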
[3] = biological target: Left-right determination factor 2 (Homo sapiens) (UniProt O00292); assay: LEFTY2 binders on small-molecule microarrays, primary screen, biochemical, small-molecule microarray, 635 nm fluorescence scan (AID 1110); conditions: LEFTY2 binding, higher = more signal
Sequence of Left-right determination factor 2 (Homo sapiens) (O00292 whole entry, looked up): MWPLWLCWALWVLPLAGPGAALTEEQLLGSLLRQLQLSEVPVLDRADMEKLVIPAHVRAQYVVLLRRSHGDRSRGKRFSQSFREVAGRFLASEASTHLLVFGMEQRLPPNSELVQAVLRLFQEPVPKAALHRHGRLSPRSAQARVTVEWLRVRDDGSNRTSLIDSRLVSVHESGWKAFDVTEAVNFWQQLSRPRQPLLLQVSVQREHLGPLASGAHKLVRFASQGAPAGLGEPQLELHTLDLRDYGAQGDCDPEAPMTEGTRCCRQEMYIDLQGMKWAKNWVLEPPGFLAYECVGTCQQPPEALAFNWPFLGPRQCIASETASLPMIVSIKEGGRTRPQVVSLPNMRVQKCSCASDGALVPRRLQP

[4] = biological target: Calmodulin-1 (Homo sapiens) (UniProt P0DP23); assay: CALM1 binders on microarrays, EGTA buffer, profiling panel, biochemical, small-molecule microarray, Cy5-labelled CALM1 (AID 1111); conditions: Cy5-CALM1 binding fluorescence, higher = more signal;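 further: labelled calmodulin applied in Tris saline Tween buffer holding calcium plus EGTA and DTT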
[5] = biological target: Calmodulin-1 (Homo sapiens) (UniProt P0DP23); assay: calcium-bound CALM1 binders on microarrays, profiling panel, artefact control for SMM control-protein annotation, biochemical, small-molecule microarray, Cy5-labelled CALM1, plus calcium (AID 1112); conditions: Cy5-CALM1 binding fluorescence, higher = more signal;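 further: score merges spot fluorescence with signal to noise from triplicate slides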
[6] = small-molecule microarray binders of probe aWnt5a, primary screen, biochemical, biotinylated probe, 635/667 nm fluorescence (AID 1113); conditions: higher = more signal;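 further: score merges 667 nm fluorescence intensity with signal-to-noise per printed feature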
[7] = small-molecule microarray binders of probe aShh, primary screen, biochemical, biotinylated probe, 635/667 nm fluorescence (AID 1114); conditions: higher = more signal;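 further: probe is biotin-labelled aShh protein from a stem cell growth factor screen; measures binding of labelled protein to compounds printed on the slide; score merges feature fluorescence at 667 nm with signal-to-noise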
[8] = small-molecule microarray binders of probe aNog, primary screen, biochemical, biotinylated probe, 635/667 nm fluorescence (AID 1115); conditions: higher = more signal;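 further: probe is biotinylated aNog protein used at 0.15 µg/mL for 1 h at 4 C; z-score combines 667 nm fluorescence of each spot with its signal to noise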
[9] = biological target: Torsin-1A-interacting protein 1 (Homo sapiens) (UniProt Q5JTV8); assay: LAP1 binders from COS7 cell lysate, primary screen, small-molecule microarray, 635/667 nm fluorescence (AID 1116); conditions: COS7-hLAP1 lysate binding, 635 nm fluorescence, higher = more signal
Sequence of Torsin-1A-interacting protein 1 (Homo sapiens) (Q5JTV8 whole entry, looked up): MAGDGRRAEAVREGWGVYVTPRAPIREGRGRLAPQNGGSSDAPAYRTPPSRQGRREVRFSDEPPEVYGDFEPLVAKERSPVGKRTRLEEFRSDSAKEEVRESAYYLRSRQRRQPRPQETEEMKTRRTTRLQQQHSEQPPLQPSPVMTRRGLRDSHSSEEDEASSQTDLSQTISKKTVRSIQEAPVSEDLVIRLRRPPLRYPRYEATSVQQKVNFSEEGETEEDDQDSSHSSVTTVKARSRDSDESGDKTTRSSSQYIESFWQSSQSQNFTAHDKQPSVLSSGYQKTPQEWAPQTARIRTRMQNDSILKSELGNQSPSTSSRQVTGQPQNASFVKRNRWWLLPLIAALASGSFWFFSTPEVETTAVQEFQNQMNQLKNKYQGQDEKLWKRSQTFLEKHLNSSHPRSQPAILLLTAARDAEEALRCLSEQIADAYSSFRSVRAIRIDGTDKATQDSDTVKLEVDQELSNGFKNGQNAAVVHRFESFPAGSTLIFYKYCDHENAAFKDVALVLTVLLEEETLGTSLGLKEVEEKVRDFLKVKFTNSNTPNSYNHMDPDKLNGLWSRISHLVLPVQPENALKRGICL

[10] = biological target: Alpha-bungarotoxin (Bungarus multicinctus) (UniProt P60615); assay: alpha-bungarotoxin binders on microarray, profiling panel, artefact control for SMM control protein annotation, biochemical, small-molecule microarray, Alexa647 label, 635/667 nm fluorescence (AID 1117); conditions: alpha-BTX-A647 binding fluorescence, higher = more signal
Sequence of Alpha-bungarotoxin (Bungarus multicinctus) (P60615 whole entry, looked up): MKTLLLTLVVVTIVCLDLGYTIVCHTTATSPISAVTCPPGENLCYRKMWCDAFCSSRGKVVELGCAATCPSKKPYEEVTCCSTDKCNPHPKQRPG

SMILES | composite z-score [1] | z-score [2] | composite z-score [3] | composite z-score [4] | composite z-score [5] | composite z-score [6] | composite z-score [7] | composite z-score [8] | composite z-score [9] | composite z-score [10]
Cc1cc2c(nc1C)CCCN2CC(C)ON=C1[C@H]2CCn3c(=O)n(-c4ccccc4)c(=O)n3[C@H]2[C@H](O)[C@@H]2O[C@H]12 (stereo not given in full) | 0.862 | -3.29 | 0.377 | -0.135 | -0.458 | -0.0077 | 0.767 | 0.066 | 0.184 | 0.515
COc1ccc([Si](C)(C)[C@@H]2[C@@H](CC(=O)N3CCC[C@H]3CO)O[C@]3(C(=O)N(Cc4cccc(N5CCC5=O)c4)c4ccccc43)[C@H]2C)cc1 | 1.4 | -2.1 | 0.162 | 0.504 | -0.098 | -0.0236 | 0.199 | 0.15 | 0.989 | 1.44
COc1ccc(CCNC(=O)[C@@H]2c3ccccc3C(=O)N(c3ccc(C)cn3)[C@H]2c2ccc(CO)cc2)cc1 | -0.618 | 0.267 | -1.76 | -0.822 | -0.796 | -0.242 | -0.367 | -0.266 | 3.04 | -0.955
NCCCCCNC(=O)[C@@H]1C[C@@H]2C(=O)N3CCC[C@H]3C(=O)N2[C@@H]1c1cccc(OCCO)c1 | 0.933 | -1.03 | 0.781 | 1.38 | 0.929 | 0.0024 | 0.315 | 1.55 | 1.72 | 0.482
O=C1c2ccccc2[C@@]2(Cc3ccccc3N(C3CC3)C2=O)[C@H](c2ccc(CO)cc2)N1Cc1ccccc1C(F)(F)F | 0.223 | -2.39 | -1.18 | -0.48 | -0.382 | -0.154 | 0.0545 | -0.23 | 0.188 | -1.37
C[C@@H]1C=CCC(=O)OC[C@H](C)C(=O)N[C@@H](C)C(=O)OC1 | -0.0639 | -0.512 | 0.409 | -0.556 | -0.897 | -0.0721 | 0.178 | -0.141 | 0.789 | -0.194
CO[C@@H]1COC(=O)CC=C[C@@H](C)[C@@H]2C=C[C@H](O)[C@@H](COC(=O)[C@H](C)NC(=O)CC=C[C@H]1C)O2 | -1.68 | -2.12 | 0.433 | -1.52 | -1.99 | -0.103 | -0.0035 | -0.466 | -0.0424 | 0.304
COC(=O)CC=C[C@H](C)[C@@H](OCc1ccccc1Br)C(C)C | -0.261 | 0.0087 | 0.551 | -0.354 | -0.679 | -0.0417 | -0.138 | -0.333 | -0.173 | 1.54
O=C1CCCC2OC12C(O)CCc1ccccc1 (stereo not given) | -0.118 | -0.862 | 0.585 | -0.429 | -0.552 | 0.0516 | -0.206 | -0.175 | 0.0788 | 0.176
CCOC(=O)[C@H](Cc1ccccc1)NC(=O)CCC1CC(OC(=O)NCCc2ccc(F)cc2)CC2(CCCC(COC(=O)NCC(c3ccccc3)c3ccccc3)O2)O1 (stereo not given in full) | 1.33 | 0.0395 | 0.414 | 0.53 | -0.658 | -0.124 | -0.0146 | -0.0496 | 2.49 | 0.0051
COC(=O)CC=C[C@@H](C)[C@@H](C=NO[C@H](C)c1cn([C@@H]2COC[C@H]2O)nn1)OC | 0.768 | 0.128 | 0.589 | -0.662 | -0.793 | -0.0478 | -0.291 | -0.0762 | -0.306 | 1.01
CCCCCCc1nc(CCCc2cc3c(c(CCCCCC)n2)[Si](C(C)C)(C(C)C)O[C@H]3c2ccccc2)cc2c1[Si](C(C)C)(C(C)C)O[C@H]2c1ccccc1 | 0.15 | -0.904 | 0.109 | 0.146 | -0.021 | -0.148 | -0.0626 | -0.213 | -0.0561 | 0.181
COc1ccc(COC(=O)NN=C2C[C@@H](O)[C@@H](O)[C@@H]3[C@@H]4C(=O)N(Cc5ccc6c(c5)OCO6)C(=O)[C@@H]4CC[C@@H]23)cc1 | -0.743 | -0.404 | -0.218 | -0.389 | -0.252 | -0.0465 | 0.255 | 0.175 | 0.508 | 0.452
Cn1c(=O)n2n(c1=O)[C@H]1[C@H](O)[C@@H]3O[C@@H]3C(=NOC[C@@H](O)COCc3ccco3)[C@H]1CC2 | 0.499 | 0.481 | 0.83 | 0.132 | -0.844 | -0.216 | -0.468 | 0.964 | 0.314 | 0.318
C[C@@H]1C=CCC(=O)OC[C@H](C)C(=O)OC[C@H]2O[C@H]1C=C[C@H]2O | 0.0717 | -2.33 | 0.71 | -0.239 | -1.16 | -0.228 | -0.0793 | -0.278 | -0.0644 | -0.108
CC(=O)OC[C@H]1O[C@H](C#CCCCc2ccccc2)C=C[C@@H]1OC(C)=O | 0.108 | -2.99 | 0.615 | -0.826 | -0.794 | -0.118 | -0.0474 | -0.493 | 0.298 | 0.155
CC(C)c1ccc(NN2C(C(O)c3ccc4c(c3)OCO4)C=CC3C(=O)N(c4ccccc4)C(=O)C32)cc1 (stereo not given) | 0.688 | 1.11 | 0.168 | 2.56 | 1.28 | 0.0775 | 0.108 | 2.13 | 2.2 | 1.92
COC(=O)[C@@]1(Cc2ccc(F)cc2)[C@@H]2C(=CC(=O)[C@H]2CC(=O)C(=O)N(C)C)CN1C(=O)c1ccccc1 | 1.46 | -2.09 | 0.45 | 1.98 | 1.21 | 0.0839 | 1.21 | 0.896 | 1.52 | 0.954
